High-throughput results: PubChem, National Center for Advancing Translational Sciences (NCATS)
FMDV antiviral: foot and mouth disease virus antiviral activity | FMDV antiviral cell-based qHTS | Potency, µM (titrated, usually from 57.9 µM), most hits filed as inhibitors | hit rate 1.2% among 410,000 | AID 1159524; calls by dose curve; tested in HEK293T cells; also: read-out not given here; nearly all actives have a fitted effect of over 45% in size
Marburg entry inh: inhibitors of Marburg virus binding or cell entry. Marburg virus pseudotyped entry inhibition, cell reporter. Potency, µM (series often up to 37.8 µM), usual class: inhibitors. hit rate 1.8% among 300,000; calls by dose curve; tested in HEK293 cells
HCMV antiviral: inhibitors of human cytomegalovirus; AID 1259415; HFF cells, HCMV-luciferase reporter, 72 h; stronger effect = lower value; activity change, negative = inhibition, % at 57.5 µM; hit rate 4.5% among 410,000; in the data active = activity change below about -60%; inconclusive = no clear call, values can overlap the other calls; inactive = above about -39%
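Cell-based, HFFs, 1000 cells/well, 16 h 37C; cpds in DMSO + HCMV-luc, MOI 1 PFU/cell; 72 h 37C; OneGlo luminescence after 5 min RT; norm. to buffer vs Salinomycin 10uM.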
Vaccinia mCherry: vaccinia inhibition (mCherry reporter); hit rate 0.63% among 310,000; Vaccinia virus mCherry reporter infection, fluorescence; Potency, µM (top dose mostly 36.5 µM), most hits filed as inhibitors; calls by dose curve; tested in A549 cells; also: nearly all actives have a fitted effect of over 35% in size
VACV Venus inh: vaccinia inhibition (Venus reporter); hit rate 0.46% among 330,000; Vaccinia virus Venus reporter expression, fluorescence; Potency, µM (series often up to 36.5 µM), most hits filed as inhibitors; calls by dose curve; tested in A549 cells; also: nearly all actives have a fitted effect of over 30% in size
Lassa entry inh: blocks Lassa virus binding to or entry into cells; Lassa virus pseudotype entry inhibition, cell reporter; hit rate 1.2% among 300,000; Potency, µM (top dose mostly 37.9 µM), actives largely listed as inhibitors; AID 540256; calls by dose curve; tested in HEK293 cells; also: nearly all actives have a fitted effect of over 50% in size
Of the large screens only hits and unclear results are named; the others gave an inactive call. This is a sample that favours compounds with a hit; in the whole collection about 6.5% have one here.

COc1ccccc1C(=O)Nc1ccc2c(c1)CCCN2C(=O)c1ccccc1	Marburg entry inh inconclusive, HCMV antiviral inconclusive, Lassa entry inh inconclusive
Cc1ccc2[nH]c(CSc3nnc(COc4ccccc4C)n3C)cc(=O)c2c1	FMDV antiviral inconclusive (no result: Marburg entry inh)
CN(c1ccccc1)c1ccc(/C=C(\C#N)c2nnc3n2CCCCC3)cc1[N+](=O)[O-]	Marburg entry inh inconclusive, HCMV antiviral -78, Lassa entry inh 7.1µM
O=C(Nc1ccncc1)C1CCN(S(=O)(=O)c2cccc(C(F)(F)F)c2)CC1	none (no result: Marburg entry inh, Vaccinia mCherry, VACV Venus inh, Lassa entry inh)
Cc1cc(C)cc(OCC(O)CN2CCC(CN3C(=O)c4cccc5cccc(c45)C3=O)CC2)c1 (centres undefined)	FMDV antiviral inconclusive, HCMV antiviral -101, Vaccinia mCherry inconclusive, VACV Venus inh inconclusive (no result: Lassa entry inh)
Cc1c(C(=O)Nc2ccc(F)c(C(F)(F)F)c2)sc2nc(-c3ccccc3)cn12	HCMV antiviral -97.7, VACV Venus inh inconclusive (no result: Marburg entry inh)
COc1ccc(C2C(C(=O)Nc3ccccc3)=C(C)Nc3c(C(=O)Nc4ccccc4)cnn32)cc1 (centres undefined)	none (no result: Marburg entry inh)
COc1cccc(CN(C)CC2CCCN(CCc3ccccc3C)C2)c1 (centres undefined)	none (no result: Marburg entry inh, Vaccinia mCherry, VACV Venus inh, Lassa entry inh)
CC(=O)N1CCCN(C(=O)c2ccc3nc(Cc4ccccc4F)oc3c2)CC1	none
CC1CCN(S(=O)(=O)c2ccc3nc(Nc4ccc(C#N)cc4)ccc3c2)CC1	FMDV antiviral inconclusive, HCMV antiviral inconclusive, Vaccinia mCherry inconclusive (no result: Marburg entry inh)
COc1ccc(-c2nsc3c(N4CCCCC4)ncnc23)cc1	FMDV antiviral inconclusive, Marburg entry inh inconclusive, HCMV antiviral -82.8, Lassa entry inh inconclusive (no result: Vaccinia mCherry, VACV Venus inh)
Cc1ccc2ccccc2[n+]1CCCS(=O)(=O)[O-]	none
Cc1ccc(NC(=O)C2CCN(S(=O)(=O)c3cccc(C(F)(F)F)c3)CC2)nc1	HCMV antiviral -94
COc1ccc(-c2nc3cc(C)ccn3c2NC(=O)c2cccc(F)c2)cc1	Marburg entry inh inconclusive, Lassa entry inh inconclusive
COc1ccccc1/C=C/C(=O)c1cc(Br)ccc1OC(=O)c1ccco1	FMDV antiviral inconclusive, Marburg entry inh inconclusive, VACV Venus inh inconclusive
CN1CCN(C(=O)Cn2c(-c3cccs3)cc3cc(Cl)ccc32)CC1	none (no result: Marburg entry inh)
COc1cccc(CN(C)C(=O)c2cccc(S(=O)(=O)N3CCN(c4ccccc4)CC3)c2)c1OC	FMDV antiviral 18µM, HCMV antiviral -70 (no result: Vaccinia mCherry, VACV Venus inh, Lassa entry inh)
Cc1ccsc1CN(Cc1ccco1)C(=O)c1ccc(Cl)cc1	none
CCOC(=O)C1(CCc2ccccc2)CCN(Cc2csc(C(C)=O)c2)CC1	FMDV antiviral 12.6µM, Marburg entry inh inconclusive, HCMV antiviral inconclusive, VACV Venus inh inconclusive
c1ccc(Cn2c3ccccc3c3nnc(SCCN4CCCCC4)nc32)cc1	HCMV antiviral -60
COC(OC)c1ccnc(-c2ccc(OC(C)=O)cc2)n1	HCMV antiviral -82.9
COc1cc(C2c3cc4c(cc3C(O)[C@H]3COC(=O)C23)OCO4)cc(OC)c1OC (some centres undefined)	none (no result: Marburg entry inh, HCMV antiviral, Lassa entry inh)
COc1ccc(Nc2ncc(C(=O)Nc3cccc(OC)c3)c3ccccc23)cc1	Lassa entry inh inconclusive
O=c1[nH]c(CSc2ncccn2)nc2c1cnn2-c1ccccc1	none
Cc1nc(-c2ccc(F)cc2)c(CC(=O)N(C)CC(=O)Nc2ccc(F)cc2)s1	none
CCOC(=O)C1(CCCc2ccccc2)CCN(C(=O)c2cncs2)CC1	Lassa entry inh inconclusive
C#CCNC(=O)C1CCN(c2ccc(S(=O)(=O)N3CCOCC3)cc2Cl)CC1	HCMV antiviral inconclusive, Lassa entry inh inconclusive
CCOC(=O)C1=C(O)/C(=C/c2cn(CC(=O)N3CCCC3)c3ccccc23)SC1=Nc1ccccc1	FMDV antiviral 8.9µM, Marburg entry inh inconclusive (no result: HCMV antiviral)
CCn1cc(C(=O)NCc2ccc3c(c2)OCO3)c(=O)c2ccc(C)nc21	none (no result: FMDV antiviral, HCMV antiviral, Vaccinia mCherry, VACV Venus inh, Lassa entry inh)
Nc1ccc(-c2cc3ccccc3c(=O)o2)cc1	FMDV antiviral inconclusive, HCMV antiviral -61.8, Vaccinia mCherry inconclusive (no result: Marburg entry inh, Lassa entry inh)
O=C(N/N=C/c1ccc([N+](=O)[O-])s1)C(O)c1ccccc1 (centres undefined)	HCMV antiviral -91, Lassa entry inh inconclusive (no result: Vaccinia mCherry, VACV Venus inh)
Cc1ccc(-c2nnc(Nc3ccc(S(N)(=O)=O)cc3)c3ccccc23)cc1S(=O)(=O)N1CCOCC1	none (no result: Marburg entry inh)
COc1ccc(N2CCN(c3ncnc4scc(-c5ccccc5)c34)CC2)cc1	FMDV antiviral inconclusive, Marburg entry inh inconclusive, Vaccinia mCherry inconclusive
C=CCc1cccc(/C=N/NC(=O)CNc2ccccc2OC)c1O	HCMV antiviral -98 (no result: Marburg entry inh, Vaccinia mCherry, VACV Venus inh, Lassa entry inh)
O=S(=O)(NCCS(=O)(=O)N1CCN(c2ccccc2F)CC1)c1ccc(Cl)cc1	none (no result: Marburg entry inh)
CCn1c(C(=O)NCc2ccccc2OC)cc2sccc21	none (no result: Lassa entry inh)
Cc1nn(C)c(C(=O)Nc2ccc(S(=O)(=O)NC34CC5CC(CC(C5)C3)C4)cc2)c1Br	Marburg entry inh inconclusive, Vaccinia mCherry 13µM, VACV Venus inh inconclusive, Lassa entry inh inconclusive (no result: HCMV antiviral)
Nc1c(C(=O)Nc2nc3ccccc3s2)sc2nc(-c3cccs3)ccc12	Marburg entry inh 5.8µM, Lassa entry inh 6.5µM (no result: HCMV antiviral, Vaccinia mCherry, VACV Venus inh)
CC(=O)N1CCc2c(sc(NC(=O)CSc3ccc(F)cc3)c2-c2nc3ccccc3s2)C1	HCMV antiviral -96 (no result: Marburg entry inh)
CCOc1cc(Br)cc(/C=N/NC(=O)c2cccnc2)c1O	FMDV antiviral inconclusive, Marburg entry inh inconclusive, Vaccinia mCherry 7.1µM, VACV Venus inh inconclusive, Lassa entry inh inconclusive
CC1(C)CC(N2CCN(Cc3ccccc3)CC2)=CC(=[N+]2CCCCC2)C1	FMDV antiviral inconclusive, Marburg entry inh 6.51µM, HCMV antiviral active, Lassa entry inh inconclusive
CCOc1ccc(CCNc2ncnc3onc(C)c23)cc1OCC	FMDV antiviral inconclusive, HCMV antiviral inconclusive (no result: Marburg entry inh)
COc1ccc(Nc2nccc3c2cc(-c2ccc(C(=O)N(C)C)cc2)n3C)c(OC)c1	none (no result: FMDV antiviral, Marburg entry inh, Vaccinia mCherry, VACV Venus inh, Lassa entry inh)
Cc1cc(C)n(CCCN2CCC(C(=O)Nc3cccc(-c4cccc(F)c4)c3)CC2)n1	FMDV antiviral inconclusive, Marburg entry inh 13µM, HCMV antiviral -100, Vaccinia mCherry inconclusive, VACV Venus inh inconclusive
CCN(CC)c1ccc(C=C(c2nnnn2-c2ccccc2)c2nnnn2-c2ccccc2)cc1	Marburg entry inh inconclusive, Lassa entry inh 2.51µM
COC[C@@H](OC(C)=O)[C@H]1OCc2ccccc2[C@@H]1C=Cc1ccccc1	none (no result: FMDV antiviral, HCMV antiviral, Vaccinia mCherry, VACV Venus inh, Lassa entry inh)
CCc1ccn2cc(-c3cc(-c4ccccc4)no3)nc2c1	FMDV antiviral 3.16µM, HCMV antiviral -95.3 (no result: Marburg entry inh, Vaccinia mCherry, VACV Venus inh, Lassa entry inh)
CCC(=O)C1=C(c2cccc([N+](=O)[O-])c2)N(C(=O)CC)n2c(nnc2C2CCCCC2)S1	HCMV antiviral -99, Vaccinia mCherry inconclusive, VACV Venus inh inconclusive, Lassa entry inh inconclusive (no result: Marburg entry inh)
COc1ccc(-c2nsc3c(N4CCCCC4C)ncnc23)cc1 (centres undefined)	FMDV antiviral 0.0316µM, HCMV antiviral -97.1 (no result: Marburg entry inh, Lassa entry inh)
CN(C)S(=O)(=O)c1cc(NC(=O)CN2CCN(c3ccccc3O)CC2)ccc1Cl	Lassa entry inh 0.562µM
Cc1ccccc1-c1nc(C(N)=O)c2c(n1)n(-c1ccc3c(c1)OCO3)c(=O)n2C	Marburg entry inh inconclusive
CCCCOc1ccc(C(=O)NCC2(N3CCN(C)CC3)CCCCC2)cc1	Marburg entry inh inconclusive
CCOC(=O)c1ccc(NC(=O)c2ccc3c(c2)C(=O)N(Cc2cccnc2)C3=O)cc1	FMDV antiviral 17.8µM (no result: Marburg entry inh, Vaccinia mCherry, VACV Venus inh, Lassa entry inh)
CCCC(O)(c1ccc(CC)cc1)C(CN1CCOCC1)c1ccccc1 (centres undefined)	FMDV antiviral inconclusive, Marburg entry inh inconclusive, HCMV antiviral -69, Lassa entry inh inconclusive
CCc1cc2cc(C(=O)Nc3ccc(C)cc3)sc2s1	HCMV antiviral -67.5, Lassa entry inh inconclusive
